# FMDV inh = High Throughput Screening for Foot and Mouth Disease Virus Antivirals | FMDV antiviral cell-based qHTS | Potency, µM (highest dose often 57.9 µM), for the others: top-dose activity change, negative = inhibition, most hits filed as inhibitors | 410,000 compounds, 1.2% hits | AID 1159524, 2015; calls by dose curve; tested in HEK293T cells; further: read-out not given here; potency means the concentration at half of the fitted maximal effect; nearly all actives have a fitted effect of over 45% in size
# HCMV inh = qHTS Assay for inhibitors of the human cytomegalovirus (HCMV) | HFF cells, HCMV-luciferase reporter, 72 h; active compounds read low | activity change, negative = inhibition, % at 57.5 µM | 410,000 compounds, 4.5% hits; in the data active means activity change below about -60%; inconclusive means no clear call, values can overlap the other calls; inactive means above about -39%
#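 HFF cells seeded 16 h at 37C, treated with compounds, infected with luciferase-reporter HCMV at MOI 1 PFU/cell; luciferase read at 72 h post infection, normalized to buffer-only and Salinomycin controls.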
# Marburg entry inh = qHTS for inhibitors of binding or entry into cells for Marburg Virus | Marburg virus pseudotyped entry inhibition, cell reporter | Potency, µM (highest dose often 37.8 µM), for the others: at the highest dose activity change, negative = inhibition, usual class: inhibitors | 300,000 compounds, 1.8% hits; calls by dose curve; tested in HEK293 cells; further: potency means the concentration at half of the fitted maximal effect
# Lassa entry inh = qHTS for Inhibitors of binding or entry into cells for Lassa Virus. 300,000 compounds, 1.2% hits. Lassa virus pseudotype entry inhibition, cell reporter. Potency, µM (highest dose often 37.9 µM), inactives show top-dose activity change, negative = inhibition, actives largely listed as inhibitors; calls by dose curve; tested in HEK293 cells; further: potency means the concentration at half of the fitted maximal effect; nearly all actives have a fitted effect of over 50% in size
# An asterisk follows results filed as active; u = inconclusive; x = no result shown; [ ] = another dose, or the depositor's remark. A selection: hits, their analogues and other compounds. The true share with any hit is near 6.2%. On the % scale 0 is the no-effect control and ±100 the full control effect.
SMILES,FMDV inh,HCMV inh,Marburg entry inh,Lassa entry inh
CCOC(=O)c1cc(S(=O)(=O)N(C)Cc2ccccc2)cn1C,-4%,16,u,13µM*
Cc1ccccc1N1C(N)=NC(N)=NC1(C)C,-18%,-16,u,18%
Cc1ccc(OCC(O)CNC2CCCC2)c(C)c1 (configuration not stated),1%,89,x,x
CS(=O)(=O)c1nc(-c2ccccc2)cc(C(F)(F)F)n1,7.9µM*,-98*,6.3µM*,u
Cc1ccc(C)c(NC(=S)NCCSc2ccc(Cl)cc2)c1,3%,-29,14%,-16%
CCOc1ccccc1C(=O)NCc1ccc2c(c1)CCN2C(=O)c1ccccc1,-28%,-78*,x,u
FC(F)(F)c1cc(-c2ccccc2)nc(N2CCCCCC2)n1,2%,-21,18%,-9%
CCn1c(C)c(C(C)=O)c(N2CCN(C(c3ccccc3)c3ccccc3)CC2)nc1=S,32µM*,-18,u,u
COc1cc2c(cc1NC(=O)C(C)Oc1ccc(Cl)cc1Cl)oc1ccccc12 (configuration not stated),-24%,-3,-2%[46.1 µM],11%[46.1 µM]
CSc1nc(-c2ccccc2)c(C#N)c(=O)[nH]1,-17%,-24,x,x
COc1ccc2c(C)nc(Nc3nc(-c4ccccc4)cc(=O)[nH]3)nc2c1,-8%,-93*,u,4.6µM*
Cc1cccc(N2C(=O)C(CC(=O)Nc3ccc(F)cc3)N(C3CCCC3)C2=O)c1 (configuration not stated),5%,-33,x,-13%[46.1 µM]
CC(=O)Nc1ccc(S(=O)(=O)NCCSCc2ccc(Cl)cc2Cl)cc1,0%,-67*,u,u
Cc1noc(-c2ccc(C(F)(F)F)cc2)c1NC(=O)Nc1ccc(Cl)cc1,u,-88*,x,x
Cc1cccc(C)c1NC(=O)CCCSc1nnc(-c2ccc(F)cc2)n1-c1ccccc1,u,-69*,u,u
CCOc1ccc(NC(=O)CN(C)C(=O)c2cn(-c3ccc(C)cc3)nc2-c2cccc(OC)c2)cc1OCC,-5%,0,11µM*,-29%
CCCN(CCC)C(=O)Cn1c(=O)n(-c2cccc(C(F)(F)F)c2)c(=O)c2c(C)c(C)sc21,-30%,-2,-16%[46.1 µM],-1%[46.1 µM]
Cn1c(-c2ccncc2)nc2cc(C(=O)N[C@H]3CCCCNC3=O)cc(NC(=O)C3CCC3)c21,-18%,x,x,x
C=C(Br)CO[C@@H]1C=C[C@@H](c2ccccc2)O[C@@H]1COC,x,x,9%[14.2 µM],x
Cc1nc2ccc(Br)cn2c1NC(C)(C)C,-4%,-35,1%,1%
CCCCNC(=O)c1nc2ccccc2nc1-c1cccc(OC(F)(F)F)c1,x,50,x,x
O=C(Cn1cnc2c(nnn2-c2ccccc2)c1=O)N1CCCc2ccccc21,u,-25,x,x
CCCCOc1cccc(C(=O)Nc2ccc3oc(-c4cccnc4)nc3c2)c1,16µM*,-33,x,26%[46.1 µM]
Cc1cccc(NC(=O)Cn2c(=O)n(Cc3ccc4c(c3)OCO4)c(=O)c3oc4ccccc4c32)c1C,-6%,52,x,-2%[46.1 µM]
COc1ccc(-c2oc3ccc(N4CCOCC4)cc3c2C#CCO)cc1,28µM*,-67*,x,x
SMILES,FMDV inh,HCMV inh,Marburg entry inh,Lassa entry inh
Cc1c(Cl)cccc1NC(=O)NCCOCCn1c(=O)oc2ccccc21,-23%,-5,-5%[46.1 µM],7%[46.1 µM]
CCN1C(=O)[C@H]2[C@H]3[C@H](O)[C@H](O)C/C(=N\OC[C@H]4O[C@H](c5ccccc5)C=C[C@@H]4Oc4ccc(OC)cc4)[C@@H]3CC[C@H]2C1=O,x,x,-28%[14.2 µM],x
COC(=O)C1CCN(C(=O)c2cc(-c3ccc(Cl)s3)nc3ccccc23)CC1,35µM*,-33,x,x
CN(C)S(=O)(=O)c1ccc(-c2cn3ccccc3n2)cc1,3%,3,u,-22%
O=C(Nc1ccccc1N1CCOCC1)c1ccc(N2CCOCC2)c([N+](=O)[O-])c1,-7%,0,-3%[46.1 µM],-21%[46.1 µM]
S=C(Nc1cccc(Br)c1)c1ccccc1,-2%,-74*,9%,u
CS(=O)(=O)c1cnc(-c2cccnc2)nc1N,5%,-91*,1%[46.1 µM],-8%
O=C(NCc1nnc2n1CCN(Cc1cc3c(cc1Cl)OCO3)CC2)C1CCOC1 (configuration not stated),-2%,x,x,x
c1cc2c(cc1CCNC1C3CC4CC(C3)CC1C4)OCO2 (configuration not stated),2%,65,u,-20%
O=C(Cn1ccc(=O)[nH]c1=O)Nc1nccs1,-14%,-33,x,x
COc1ccccc1NC(=O)c1sc2ncn(Cc3cccc(C)c3)c(=O)c2c1C,x,-102*,u,-29%
O=C(NCCC1=CCCCC1)c1ccc(F)c(S(=O)(=O)N2CCOCC2)c1,-6%,0,-8%,0%
CCOc1ccc(CCNC(=O)c2cccc(S(=O)(=O)N3CCCCC3)c2)cc1OCC,28µM*,-7,u,-24%
COc1ccc(CCN2C(=O)c3cccc4c(C(=O)N5CCCCC5)ccc(c34)C2=O)cc1OC,14µM*,-65*,u,u
COC(=O)[C@@H]1CC[C@H](C)[C@@H](c2ccc(C)cc2)N1C(=O)c1ccc(C=NO[C@@H](C)c2cc(-c3c(C)cc(C)cc3C)no2)cc1,x,x,6%[14.2 µM],x
CCc1nc2c(OCc3ccc(Cl)cc3)cccn2c1N(C)C(=O)c1ccccc1F,-20%,-63*,x,x
CCc1ccccc1N(C)C(=O)C1CCCN(c2ncnc3c2nc2n3CCCCC2)C1 (configuration not stated),u,-3,x,-11%[46.1 µM]
COC(=O)C1C(=O)C(C(=O)/C=C/c2ccccc2)C(=O)CC1(C)C (configuration not stated),u,-82*,-16%[46.1 µM],3%[46.1 µM]
O=C(Nc1ccc(Oc2ccc3nc(NC(=O)c4ccccc4)[nH]c3c2)cc1)Nc1cc(C(F)(F)F)ccc1F,x,x,x,6.3µM*
O=C1c2ccccc2CCC1CNCCc1ccc(O)cc1 (configuration not stated),-7%,x,x,x
CCC(C)NC(=O)Cn1c(=O)n(CCCCCC(=O)NCc2ccccc2Cl)c(=O)c2sccc21 (configuration not stated),-7%,-19,-5%[46.1 µM],0%[46.1 µM]
CCCCOc1cccc(-c2cc(C(=O)NNC(=S)NCC)c3ccccc3n2)c1,76%,-7,-9%,30%[14.3 µM]
CNc1cncc(-c2cccc(OC)c2F)n1,53%,61,x,x
c1ccc2c(c1)OCC(c1csc3ncnc(N4CCCCC4)c13)O2 (configuration not stated),32µM*,-88*,u,-18%
C=CCn1c(C2CCCCC2)n[nH]c1=S,u,-97*,4%,-2%
O=C(Nc1c(C(=O)Nc2ccccc2F)oc2ccccc12)c1cc2ccccc2o1,34%,-36,18%[46.1 µM],15%[46.1 µM]
O=C(/C=C/c1ccc([N+](=O)[O-])cc1)c1ccccc(=O)c1O,13µM*,-95*,u,u
Cn1cc(S(=O)(=O)c2cccc(Cl)c2)c(=O)c2cc(F)c(N3CCCCC3)cc21,1%,-61*,x,-2%[46.1 µM]
C=CCNc1cccc2c1S(=O)(=O)N[C@H](Cc1ccccc1)CO2,x,-30,x,x

# Screening results deposited in PubChem by National Center for Advancing Translational Sciences (NCATS).
